Assay [1] concerns the target Tyrosine-protein kinase CSK (Homo sapiens) (UniProt P41240). Conditions: at 1 µM.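 Further: each value is an averaged inhibition reading.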
In assay [2] the target is T1, Discoidin domain-containing receptor 2 (Homo sapiens) (UniProt Q16832).
T1 sequence (whole entry): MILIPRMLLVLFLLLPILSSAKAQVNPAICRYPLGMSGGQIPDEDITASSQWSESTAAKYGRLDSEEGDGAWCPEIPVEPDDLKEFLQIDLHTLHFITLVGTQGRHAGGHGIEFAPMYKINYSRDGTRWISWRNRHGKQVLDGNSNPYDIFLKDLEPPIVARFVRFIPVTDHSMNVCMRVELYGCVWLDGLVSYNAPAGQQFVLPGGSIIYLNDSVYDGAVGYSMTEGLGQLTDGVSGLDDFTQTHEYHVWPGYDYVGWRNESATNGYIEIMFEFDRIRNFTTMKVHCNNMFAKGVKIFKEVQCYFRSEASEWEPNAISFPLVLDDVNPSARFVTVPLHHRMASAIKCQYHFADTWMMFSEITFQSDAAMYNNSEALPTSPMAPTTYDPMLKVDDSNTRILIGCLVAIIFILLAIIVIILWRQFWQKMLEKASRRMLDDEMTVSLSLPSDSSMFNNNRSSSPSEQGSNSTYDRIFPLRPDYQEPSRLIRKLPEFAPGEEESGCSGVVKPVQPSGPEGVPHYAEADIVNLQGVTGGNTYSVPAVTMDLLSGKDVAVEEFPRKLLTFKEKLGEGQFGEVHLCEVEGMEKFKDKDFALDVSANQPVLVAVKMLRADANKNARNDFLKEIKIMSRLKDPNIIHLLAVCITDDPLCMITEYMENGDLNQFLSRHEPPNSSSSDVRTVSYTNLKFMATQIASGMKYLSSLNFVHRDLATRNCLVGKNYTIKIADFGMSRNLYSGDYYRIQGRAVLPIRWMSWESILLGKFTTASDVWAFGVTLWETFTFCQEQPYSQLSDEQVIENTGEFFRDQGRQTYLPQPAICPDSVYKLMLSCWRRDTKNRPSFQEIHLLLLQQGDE
As to conditions: at 0.1 µM.

The target of assay [3] is T1, Discoidin domain-containing receptor 2 (Homo sapiens). As to conditions: at 1 µM.
Assay [4] deals with Epidermal growth factor receptor (Homo sapiens) (UniProt P00533). Conditions: at 0.1 µM.
Assay [5] shares this target. As to conditions: at 1 µM.
Assay [6] concerns Epidermal growth factor receptor (Homo sapiens), P00533 [L858R]. Conditions: at 0.1 µM.
For assay [7] the test system is unchanged. Conditions: at 1 µM.
The subject of assay [8] is Epidermal growth factor receptor (Homo sapiens), P00533 [L861Q]. Conditions: at 0.1 µM.
Assay [9] shares this test system. As to conditions: at 1 µM.
The test system of assay [10] is Epidermal growth factor receptor (Homo sapiens), P00533 [T790M]. Conditions: at 0.1 µM.
Assay [11] has the same test system. Conditions: at 1 µM.
Assay [12] deals with Epidermal growth factor receptor (Homo sapiens), P00533 [L858R,T790M]. Conditions: at 0.1 µM.
For assay [13] the test system is unchanged. Conditions: at 1 µM.
For assay [14], the target named is Ephrin type-A receptor 2 (Homo sapiens) (UniProt P29317). As to conditions: at 0.1 µM.
Assay [15] shares this target. Conditions: at 1 µM.
The target of assay [16] is T2, Ephrin type-A receptor 3 (Homo sapiens) (UniProt P29320).
T2 sequence (whole entry): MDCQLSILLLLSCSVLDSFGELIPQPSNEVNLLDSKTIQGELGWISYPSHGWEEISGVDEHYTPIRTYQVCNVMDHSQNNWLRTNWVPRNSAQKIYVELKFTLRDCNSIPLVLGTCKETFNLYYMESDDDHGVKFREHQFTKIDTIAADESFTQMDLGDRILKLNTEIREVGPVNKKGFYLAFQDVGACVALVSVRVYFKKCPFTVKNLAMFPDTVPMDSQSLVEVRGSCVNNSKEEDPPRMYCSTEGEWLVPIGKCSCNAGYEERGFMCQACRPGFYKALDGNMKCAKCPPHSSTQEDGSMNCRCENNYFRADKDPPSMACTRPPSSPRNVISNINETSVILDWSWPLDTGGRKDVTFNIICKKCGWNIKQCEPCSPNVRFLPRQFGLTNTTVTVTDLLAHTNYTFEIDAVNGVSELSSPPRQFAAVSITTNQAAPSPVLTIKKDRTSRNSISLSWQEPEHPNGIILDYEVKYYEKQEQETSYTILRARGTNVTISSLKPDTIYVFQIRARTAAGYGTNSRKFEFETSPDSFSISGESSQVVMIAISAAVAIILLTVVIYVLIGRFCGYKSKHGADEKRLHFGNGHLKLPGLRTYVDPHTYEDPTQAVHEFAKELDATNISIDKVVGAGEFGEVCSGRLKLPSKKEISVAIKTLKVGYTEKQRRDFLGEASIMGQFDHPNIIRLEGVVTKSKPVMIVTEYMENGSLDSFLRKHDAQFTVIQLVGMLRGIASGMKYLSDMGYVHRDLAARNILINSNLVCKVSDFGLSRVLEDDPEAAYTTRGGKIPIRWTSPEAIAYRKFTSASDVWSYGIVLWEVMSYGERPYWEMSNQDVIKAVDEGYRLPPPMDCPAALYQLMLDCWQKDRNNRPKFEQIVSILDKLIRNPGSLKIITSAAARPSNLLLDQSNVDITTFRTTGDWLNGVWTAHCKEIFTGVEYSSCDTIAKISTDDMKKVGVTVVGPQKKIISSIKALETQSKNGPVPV
As to conditions: at 0.1 µM.

The target in assay [17] is T2, Ephrin type-A receptor 3 (Homo sapiens). As to conditions: at 1 µM.
Assay [18] concerns the target Ephrin type-A receptor 4 (Homo sapiens) (UniProt P54764). As to conditions: at 0.1 µM.
For assay [19] the target is unchanged. As to conditions: at 1 µM.
Assay [20] deals with T3, Ephrin type-B receptor 2 (Homo sapiens) (UniProt P29323).
T3 sequence (whole entry): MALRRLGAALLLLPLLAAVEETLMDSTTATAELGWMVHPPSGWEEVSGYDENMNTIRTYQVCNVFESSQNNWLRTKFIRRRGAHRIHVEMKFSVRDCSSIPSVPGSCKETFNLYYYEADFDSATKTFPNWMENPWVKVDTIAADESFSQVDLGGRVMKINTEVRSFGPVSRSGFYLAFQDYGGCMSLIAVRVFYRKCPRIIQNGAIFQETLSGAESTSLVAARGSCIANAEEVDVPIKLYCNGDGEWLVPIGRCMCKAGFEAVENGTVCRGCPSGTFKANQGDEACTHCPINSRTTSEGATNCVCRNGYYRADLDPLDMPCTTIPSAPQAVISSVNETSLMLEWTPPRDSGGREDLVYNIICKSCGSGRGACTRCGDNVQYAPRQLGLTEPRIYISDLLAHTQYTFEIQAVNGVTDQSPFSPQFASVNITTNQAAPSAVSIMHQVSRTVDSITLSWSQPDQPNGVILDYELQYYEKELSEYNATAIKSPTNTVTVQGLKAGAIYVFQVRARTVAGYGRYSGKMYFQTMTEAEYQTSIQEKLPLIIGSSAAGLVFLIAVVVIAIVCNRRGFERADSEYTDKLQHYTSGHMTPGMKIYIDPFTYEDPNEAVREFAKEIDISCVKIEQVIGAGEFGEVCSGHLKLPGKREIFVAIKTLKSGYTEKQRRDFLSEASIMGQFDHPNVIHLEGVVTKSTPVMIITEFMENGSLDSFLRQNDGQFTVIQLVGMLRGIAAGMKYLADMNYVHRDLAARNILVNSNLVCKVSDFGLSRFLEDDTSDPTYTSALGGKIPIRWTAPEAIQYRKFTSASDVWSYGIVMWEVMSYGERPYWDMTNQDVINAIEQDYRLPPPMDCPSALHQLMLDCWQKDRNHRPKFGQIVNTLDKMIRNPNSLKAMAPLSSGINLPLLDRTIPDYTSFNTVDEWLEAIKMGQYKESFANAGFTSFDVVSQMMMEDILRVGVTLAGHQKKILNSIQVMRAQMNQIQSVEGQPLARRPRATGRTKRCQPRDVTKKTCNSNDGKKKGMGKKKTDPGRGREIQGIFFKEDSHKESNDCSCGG
As to conditions: at 0.1 µM.

Consider seven compounds from ChEMBL document CHEMBL1961873, “Compounds: GSK PKIS; Assays: Nanosyn kinase panel” (2012).

Ephrin type-A receptor 4 (Homo sapiens), sequence (P54764 whole entry): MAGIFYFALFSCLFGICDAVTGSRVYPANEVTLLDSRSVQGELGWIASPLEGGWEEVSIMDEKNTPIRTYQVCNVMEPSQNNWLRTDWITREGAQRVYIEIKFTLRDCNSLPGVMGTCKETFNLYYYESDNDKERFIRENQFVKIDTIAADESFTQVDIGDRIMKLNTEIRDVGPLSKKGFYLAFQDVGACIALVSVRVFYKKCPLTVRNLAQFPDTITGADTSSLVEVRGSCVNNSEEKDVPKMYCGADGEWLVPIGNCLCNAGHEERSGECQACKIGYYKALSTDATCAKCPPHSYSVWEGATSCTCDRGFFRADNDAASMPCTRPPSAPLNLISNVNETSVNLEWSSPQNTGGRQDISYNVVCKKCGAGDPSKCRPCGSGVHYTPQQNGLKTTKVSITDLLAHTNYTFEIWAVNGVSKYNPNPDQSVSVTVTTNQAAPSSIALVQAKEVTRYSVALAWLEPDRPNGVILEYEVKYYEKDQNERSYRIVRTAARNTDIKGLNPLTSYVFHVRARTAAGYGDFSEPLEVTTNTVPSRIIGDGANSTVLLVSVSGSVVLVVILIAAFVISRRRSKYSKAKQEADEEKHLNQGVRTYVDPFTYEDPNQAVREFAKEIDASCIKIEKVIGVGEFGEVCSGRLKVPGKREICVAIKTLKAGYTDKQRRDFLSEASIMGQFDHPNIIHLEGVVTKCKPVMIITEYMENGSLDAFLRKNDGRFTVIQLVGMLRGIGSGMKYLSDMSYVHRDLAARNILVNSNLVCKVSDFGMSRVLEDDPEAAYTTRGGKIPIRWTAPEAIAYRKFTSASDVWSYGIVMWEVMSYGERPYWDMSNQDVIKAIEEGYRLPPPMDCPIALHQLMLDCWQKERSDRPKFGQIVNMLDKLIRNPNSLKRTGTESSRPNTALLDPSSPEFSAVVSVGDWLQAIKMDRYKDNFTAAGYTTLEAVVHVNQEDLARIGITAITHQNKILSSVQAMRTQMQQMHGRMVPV
Tyrosine-protein kinase CSK (Homo sapiens), sequence (P41240 2-450 limits assumed): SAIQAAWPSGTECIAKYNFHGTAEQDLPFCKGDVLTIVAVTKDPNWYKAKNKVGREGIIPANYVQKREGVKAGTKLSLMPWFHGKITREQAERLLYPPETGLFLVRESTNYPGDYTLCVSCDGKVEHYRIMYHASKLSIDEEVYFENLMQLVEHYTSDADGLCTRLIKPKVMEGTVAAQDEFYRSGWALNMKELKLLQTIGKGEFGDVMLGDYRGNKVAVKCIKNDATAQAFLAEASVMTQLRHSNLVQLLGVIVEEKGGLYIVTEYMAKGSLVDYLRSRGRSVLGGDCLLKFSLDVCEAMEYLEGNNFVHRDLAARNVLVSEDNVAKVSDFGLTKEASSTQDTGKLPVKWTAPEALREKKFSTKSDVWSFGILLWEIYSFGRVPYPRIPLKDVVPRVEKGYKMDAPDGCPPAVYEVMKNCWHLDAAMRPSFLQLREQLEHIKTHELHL
Epidermal growth factor receptor (Homo sapiens), P00533 [L858R,T790M], sequence (P00533 whole entry T790M/L858R, looked up): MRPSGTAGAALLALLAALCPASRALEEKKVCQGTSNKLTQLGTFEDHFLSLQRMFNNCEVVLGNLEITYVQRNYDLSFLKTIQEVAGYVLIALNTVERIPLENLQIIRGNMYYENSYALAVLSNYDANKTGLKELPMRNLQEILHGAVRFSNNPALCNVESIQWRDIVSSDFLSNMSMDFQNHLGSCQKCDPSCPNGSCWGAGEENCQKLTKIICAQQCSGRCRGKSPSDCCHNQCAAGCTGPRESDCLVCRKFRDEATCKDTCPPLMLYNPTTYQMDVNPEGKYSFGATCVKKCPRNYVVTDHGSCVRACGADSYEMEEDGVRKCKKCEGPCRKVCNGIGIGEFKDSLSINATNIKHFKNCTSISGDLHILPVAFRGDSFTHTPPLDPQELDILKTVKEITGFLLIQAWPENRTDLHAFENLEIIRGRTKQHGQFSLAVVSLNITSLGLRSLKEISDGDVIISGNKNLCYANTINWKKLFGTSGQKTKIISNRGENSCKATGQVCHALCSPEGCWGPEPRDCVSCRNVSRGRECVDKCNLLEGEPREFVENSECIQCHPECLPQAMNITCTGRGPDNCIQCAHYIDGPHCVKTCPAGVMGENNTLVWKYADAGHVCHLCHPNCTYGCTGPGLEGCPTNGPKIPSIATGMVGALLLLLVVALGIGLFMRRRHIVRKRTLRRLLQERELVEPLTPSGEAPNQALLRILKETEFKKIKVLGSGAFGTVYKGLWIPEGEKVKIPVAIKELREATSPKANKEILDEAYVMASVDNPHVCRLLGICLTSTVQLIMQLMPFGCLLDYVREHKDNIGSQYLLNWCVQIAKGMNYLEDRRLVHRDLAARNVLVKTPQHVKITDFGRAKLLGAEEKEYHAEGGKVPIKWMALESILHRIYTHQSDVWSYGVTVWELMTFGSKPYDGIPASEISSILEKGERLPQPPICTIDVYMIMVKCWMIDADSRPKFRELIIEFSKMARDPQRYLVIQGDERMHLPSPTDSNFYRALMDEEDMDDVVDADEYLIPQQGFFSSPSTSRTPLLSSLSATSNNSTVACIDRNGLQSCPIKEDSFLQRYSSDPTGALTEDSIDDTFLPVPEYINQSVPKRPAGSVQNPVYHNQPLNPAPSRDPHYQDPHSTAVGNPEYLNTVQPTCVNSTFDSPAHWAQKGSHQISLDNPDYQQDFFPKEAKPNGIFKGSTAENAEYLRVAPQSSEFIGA
Epidermal growth factor receptor (Homo sapiens), P00533 [L858R], sequence (P00533 whole entry L858R): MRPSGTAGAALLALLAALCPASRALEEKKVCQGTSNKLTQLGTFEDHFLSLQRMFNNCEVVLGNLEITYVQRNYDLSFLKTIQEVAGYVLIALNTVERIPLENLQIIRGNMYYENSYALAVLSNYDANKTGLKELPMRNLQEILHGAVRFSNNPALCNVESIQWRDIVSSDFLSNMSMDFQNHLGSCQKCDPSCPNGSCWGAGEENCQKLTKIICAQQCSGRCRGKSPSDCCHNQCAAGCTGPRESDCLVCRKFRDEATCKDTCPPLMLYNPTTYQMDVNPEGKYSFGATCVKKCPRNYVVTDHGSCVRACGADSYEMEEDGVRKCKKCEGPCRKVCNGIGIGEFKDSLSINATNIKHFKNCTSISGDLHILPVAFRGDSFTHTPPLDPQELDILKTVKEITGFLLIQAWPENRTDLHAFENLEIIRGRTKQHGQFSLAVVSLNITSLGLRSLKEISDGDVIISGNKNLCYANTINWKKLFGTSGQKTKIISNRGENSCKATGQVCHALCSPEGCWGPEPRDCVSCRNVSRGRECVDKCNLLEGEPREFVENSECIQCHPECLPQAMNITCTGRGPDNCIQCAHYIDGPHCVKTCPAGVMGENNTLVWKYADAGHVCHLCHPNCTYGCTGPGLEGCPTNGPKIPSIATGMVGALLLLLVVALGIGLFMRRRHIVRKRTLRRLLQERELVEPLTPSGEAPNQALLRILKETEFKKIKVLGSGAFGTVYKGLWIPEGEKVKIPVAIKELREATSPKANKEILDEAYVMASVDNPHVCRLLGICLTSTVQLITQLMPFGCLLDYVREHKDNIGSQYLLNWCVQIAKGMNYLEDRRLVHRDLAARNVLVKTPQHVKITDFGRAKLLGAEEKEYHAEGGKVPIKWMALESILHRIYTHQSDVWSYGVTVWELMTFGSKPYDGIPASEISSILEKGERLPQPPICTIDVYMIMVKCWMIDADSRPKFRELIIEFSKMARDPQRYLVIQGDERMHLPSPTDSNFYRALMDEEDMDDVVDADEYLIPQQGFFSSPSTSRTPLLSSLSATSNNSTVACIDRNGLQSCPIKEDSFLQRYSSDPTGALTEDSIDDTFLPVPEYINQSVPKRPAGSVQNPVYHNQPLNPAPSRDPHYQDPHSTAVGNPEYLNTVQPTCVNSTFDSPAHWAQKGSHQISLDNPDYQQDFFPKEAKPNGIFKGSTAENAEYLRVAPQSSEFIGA
Epidermal growth factor receptor (Homo sapiens), sequence (P00533 whole entry): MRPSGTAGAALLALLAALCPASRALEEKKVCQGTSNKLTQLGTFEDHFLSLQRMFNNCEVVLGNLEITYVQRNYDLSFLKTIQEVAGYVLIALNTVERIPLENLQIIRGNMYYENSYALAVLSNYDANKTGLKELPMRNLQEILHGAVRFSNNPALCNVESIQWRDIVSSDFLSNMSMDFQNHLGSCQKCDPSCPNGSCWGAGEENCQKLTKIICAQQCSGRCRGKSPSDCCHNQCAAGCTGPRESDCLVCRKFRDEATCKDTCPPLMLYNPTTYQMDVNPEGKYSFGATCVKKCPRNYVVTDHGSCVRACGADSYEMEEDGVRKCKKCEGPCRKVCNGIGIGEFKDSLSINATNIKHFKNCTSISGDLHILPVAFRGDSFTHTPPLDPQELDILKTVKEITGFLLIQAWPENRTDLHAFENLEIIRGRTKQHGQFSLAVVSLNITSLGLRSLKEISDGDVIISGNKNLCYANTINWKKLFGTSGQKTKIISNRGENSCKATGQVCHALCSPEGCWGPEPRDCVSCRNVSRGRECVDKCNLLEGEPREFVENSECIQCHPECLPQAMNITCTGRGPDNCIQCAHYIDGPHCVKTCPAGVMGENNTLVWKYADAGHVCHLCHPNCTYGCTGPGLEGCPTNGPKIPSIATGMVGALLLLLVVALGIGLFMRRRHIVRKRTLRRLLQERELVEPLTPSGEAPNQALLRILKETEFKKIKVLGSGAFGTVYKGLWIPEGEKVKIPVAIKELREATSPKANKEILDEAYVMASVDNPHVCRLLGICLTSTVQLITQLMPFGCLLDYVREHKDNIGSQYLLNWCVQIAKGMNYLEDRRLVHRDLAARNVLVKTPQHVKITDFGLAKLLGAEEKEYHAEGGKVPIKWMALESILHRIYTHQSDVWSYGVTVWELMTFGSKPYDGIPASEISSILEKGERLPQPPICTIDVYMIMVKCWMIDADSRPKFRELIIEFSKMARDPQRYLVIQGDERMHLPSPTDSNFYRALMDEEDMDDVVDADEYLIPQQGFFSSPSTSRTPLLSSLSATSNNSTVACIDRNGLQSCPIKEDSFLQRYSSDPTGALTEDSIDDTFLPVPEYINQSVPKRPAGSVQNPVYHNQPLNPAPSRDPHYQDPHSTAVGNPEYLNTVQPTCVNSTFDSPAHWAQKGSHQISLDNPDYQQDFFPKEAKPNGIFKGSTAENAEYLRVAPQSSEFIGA

On to `N#Cc1cccc(Nc2nccc(-c3cnn4ncccc34)n2)c1`, for which the inhibition in [1] is 13.4%; in assay [2], 2.63%; in [3], 7.43%; in assay [4] it was 1.1%; in assay [5], 6.11%; in assay [6], 4.18%. Moreover, the inhibition in [7] came out at 18.2%; in assay [8] it was 4.53%; in assay [9], 7.78%; in assay [10], 2.36%; in assay [11], 6.4%; in [12] it was 0.25%. In addition, the inhibition was 9.41% in assay [13]; 2.26% in [14]; 15% in assay [15]; 8.11% in assay [16]; 19.2% in assay [17]; 13% in assay [18]. The inhibition in assay [19] stood at 43.8%; in assay [20] it was 15.1%.
For `O=C1Nc2ccc(-c3cccnc3)cc2C1=Cc1cc(Br)c(O)c(Br)c1`, the inhibition in assay [1] is -1.69%; in assay [2], 2.03%; in assay [3] it was 5.97%; in assay [4], -0.06%; in assay [5], 5.08%; in assay [6] it was 4.88%. Further, the inhibition turned out to be 10.5% in [7]; 2.92% in assay [8]; 2.2% in assay [9]; 2.3% in [10]; 0.57% in [11]; 2.96% in assay [12]. Moreover, the inhibition in assay [13] came out at 5.14%; in [14], 2.12%; in assay [15], 0.76%; in assay [16] it was 4.82%; in assay [17], 3.94%; in assay [18] it was 3.36%. Besides, the inhibition stood at 5.16% in assay [19] and 7.83% in [20].
For `CS(=O)(=O)Nc1cccc(-c2ccc3c(NC(=O)C4CC4)n[nH]c3c2)c1`, the inhibition in [1] is -2.39%; in assay [2], 0.9%; in [3], 0.99%; in [4] it was 0.81%; in assay [5] it was 0.31%; in assay [6] it was -0.89%. Besides, the inhibition was -1.93% in [7]; 1.44% in [8]; -2.52% in assay [9]; -1.89% in assay [10]; -1.01% in assay [11]; 0.55% in assay [12]. In addition, the inhibition is -1.6% in assay [13]; 0.19% in assay [14]; 1.68% in assay [15]; 1.66% in assay [16]; -1.02% in assay [17]; 1.83% in assay [18]. The inhibition in assay [19] is -7.46%; in [20], -4.01%.
`Cc1cc(Cl)cc2c1NC(=O)C2=NNc1ccc(S(N)(=O)=O)cc1`: the inhibition in assay [1] stood at 3.65%; in assay [2], 5.11%; in [3] it was 4.88%; in [4], 0.92%; in [5], 1.34%; in assay [6], 0.35%. Also, the inhibition in assay [7] is 4.79%; in assay [8], 1.56%; in assay [9], 4.09%; in assay [10] it was 1.21%; in [11] it was 3.73%; in assay [12] it was -0.55%. For the same compound, the inhibition was determined as 2.83% in assay [13]; 1.34% in assay [14]; 1.02% in [15]; 3.32% in [16]; 2.87% in [17]; 6.66% in [18]. Moreover, the inhibition in [19] is 7.34%; in assay [20], 4.48%.
In the case of `CC(C)c1ccc(Nc2nccc(-c3cnn4ncccc34)n2)cc1`, the inhibition in [1] turned out to be 6.02%; in [2], 1.04%; in assay [3], 0.75%; in assay [4], 4.49%; in [5], 6.88%; in [6], 3.51%. The inhibition is 7.83% in assay [7]; 4.16% in assay [8]; 6.18% in assay [9]; -0.27% in [10]; 2.45% in [11]; -0.56% in assay [12]. The inhibition in assay [13] was 2.24%; in assay [14] it was -0.98%; in assay [15], 0.28%; in [16], 1.96%; in assay [17], 4.55%; in [18] it was 8.08%. Moreover, the inhibition is 10.3% in assay [19] and 7.64% in assay [20].
`OCc1ccc(-c2nc(-c3ccccn3)c(-c3ccc4c(c3)OCO4)[nH]2)cc1`: the inhibition turned out to be 3.94% in [1]; 2.68% in assay [2]; 4.73% in assay [3]; 3.69% in assay [4]; 6.33% in assay [5]; 3.45% in assay [6]. Also, the inhibition was 1.89% in [7]; 3.49% in [8]; -0.4% in assay [9]; 2.68% in assay [10]; 0.84% in assay [11]; 3.54% in [12]. Further, the inhibition in assay [13] is 0.26%; in assay [14] it was 2.78%; in assay [15], 2.31%; in assay [16], 6.06%; in assay [17] it was 6.97%; in assay [18], 9.84%. For the same compound, the figures for the inhibition in assay [19] and in [20] were 7.48% and 12.2%, respectively.
Consider `COc1cc(/C=N/Nc2ncnc3c2cnn3C(C)C)ccc1O`, for which the inhibition in [1] is -1.57%; in assay [2], -0.03%; in assay [3], -1.45%; in assay [4], 6.39%; in assay [5], 9.9%; in assay [6] it was 3.23%. Besides, the inhibition was 12.2% in assay [7]; 2.56% in assay [8]; 3.26% in assay [9]; 0.17% in assay [10]; 0.47% in assay [11]; -0.23% in [12]. Moreover, the inhibition was determined as 2.31% in assay [13]; 1.56% in assay [14]; 21.1% in [15]; 3.55% in assay [16]; 7.89% in assay [17]; 7.43% in [18]. In addition, the inhibition in assay [19] was 32.9%; in assay [20], 5.57%.
